Target: Solute carrier family 2, facilitated glucose transporter member 1 (Homo sapiens) (UniProt P11166)
Experiment: ST_JUDE_LEISH: Cytotoxicity at 2uM final concentration against transgenic Leishmania Mexicana promastigotes LmGLUT1 that are glucose transport deficient and complemented with the human glucose transporter GLUT1. Activity is measured by DNA content using SYBR green in vitro
Assay type: functional

Solute carrier family 2, facilitated glucose transporter member 1 (Homo sapiens), sequence (P11166 whole entry): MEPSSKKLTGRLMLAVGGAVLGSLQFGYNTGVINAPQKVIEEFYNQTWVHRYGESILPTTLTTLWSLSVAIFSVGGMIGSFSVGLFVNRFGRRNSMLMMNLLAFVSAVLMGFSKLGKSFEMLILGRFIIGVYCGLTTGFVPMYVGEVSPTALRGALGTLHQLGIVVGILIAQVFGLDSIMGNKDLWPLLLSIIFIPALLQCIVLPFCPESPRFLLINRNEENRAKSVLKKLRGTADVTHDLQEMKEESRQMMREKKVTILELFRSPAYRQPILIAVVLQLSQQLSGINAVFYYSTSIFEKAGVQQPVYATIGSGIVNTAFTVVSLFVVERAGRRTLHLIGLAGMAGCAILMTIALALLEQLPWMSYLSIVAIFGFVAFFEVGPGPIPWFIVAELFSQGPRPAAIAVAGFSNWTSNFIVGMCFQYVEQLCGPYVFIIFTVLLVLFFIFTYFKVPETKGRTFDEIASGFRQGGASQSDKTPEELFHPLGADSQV

Compound	inhibition
O=C(Nc1cccc(CN2CCN(Cc3cccc(O)c3)CC2)c1)c1ccc(Cl)c(Cl)c1	-1.71%
CNCc1cccc2nc(-c3csc(Cc4cc(Cl)ccc4OCC(C)C)n3)[nH]c12	-0.53%
NC(Cc1cccc(I)c1)C(=O)NCC1CCCO1 (centres undefined)	1.94%
CCc1cc2c3c(N)nc(N)nc3ccc2n1C(CC)CC	71.2%
Cc1cccc(C)c1/N=C1\NC(=S)N(c2cccc(Cl)c2)C12CCC(C(C)(C)C)CC2 (centres undefined)	-2.68%
O=C(/C=C/c1ccc(F)cc1)NC1CCC(CCN2CCc3ccc(-n4cccn4)cc3CC2)CC1 (centres undefined)	11.7%
COc1cccc(OC)c1CN1CCC(N(C)CCCCCCCCCN2CCC(OC(=O)Nc3ccccc3-c3ccccc3)CC2)CC1	113%
CCCCCN1CCC(NS(=O)(=O)c2cccc(C(=O)Nc3ccc(Cl)cc3)c2)CC1	-0.5%
COc1ccc(-c2nc(NC(=O)Cc3cccc(OC)c3)sc2C)cc1	0.19%
CN(C)CCN(C)Cc1cccc(-c2cccc(NC(=O)c3cccc(C#N)c3)c2)c1	2.87%
CCn1c(Sc2ccc(C#N)c([N+](=O)[O-])c2)nnc1-c1ccc(OC)cc1	2.25%
CCCCNCC(O)COc1ccccc1-c1ccc(N/N=C/c2cccc3ccccc23)nn1 (centres undefined)	3.78%
Clc1ccc(CNc2nc(NCCc3c[nH]cn3)nc(N3CCCC4CCCCC43)n2)cc1 (centres undefined)	3.99%
CC(C)CCN1CCCN(Cc2cccc(NC(=O)c3cc4ccccc4s3)c2)CC1	-0.92%
CCOC(=O)c1c(C)n(-c2ccccc2)c2ccc(OC(=O)COc3ccc(Cl)cc3Cl)cc12	7.5%
Cc1nc2nc(N)nc(N)c2c(C)c1Cc1cccs1	1.85%
O=C(Nc1ccc(-c2cccc(-c3nc4cc(F)ccc4[nH]3)c2)cc1)c1ccncc1	13.9%
O=C(Nc1cccc(-c2ccc(-c3nc4cc(C(F)(F)F)ccc4[nH]3)cc2)c1)c1c[nH]cn1	5.73%
Oc1ccccc1CCNC1CCc2ccccc2C1 (centres undefined)	4.4%
Cc1cc(N)nc2ccc(-c3ccc(CCN)cc3)cc12	2.07%
CC(Oc1ccc(NC(=O)c2cccs2)cc1)C(=O)c1ccc(Cl)cc1 (centres undefined)	11.3%
CC(C)N(Cc1ccccc1)C(=O)CN1C(=O)COc2ccc(S(=O)(=O)N3CCCCCC3)cc21	4.92%
CN1CCC(C(=O)Nc2ccc(-c3ccc(-c4nc5cc(C(F)(F)F)ccc5[nH]4)s3)cc2)CC1	-0.08%
CC(=O)N1N=C(c2ccccc2)Sc2c1nc(-c1ccc(Cl)cc1)n2C(C)=O	1.37%

Target: Hexose transporter 1 (Plasmodium falciparum) (UniProt O97467)
Experiment: ST_JUDE_LEISH: Cytotoxicity at 2uM final concentration against transgenic Leishmania Mexicana promastigotes LmPfHT that are glucose transport deficient and complemented with the Plasmodium falciparum hexose transporter. Activity is measured by DNA content using SYBR green in vitro
Assay type: functional

Compound	inhibition
COc1cc(C(C)C)ccc1C1CCN(CCCCNC(=O)c2ccc(NC(=O)c3ccc(Cl)cc3)cc2)CC1	6.6%
c1ccc(Nc2nc(-c3ccccn3)cs2)nc1	0.38%
Nc1nc2c(ncn2OC[C@H]2COP(=O)(O)CO2)c(=O)[nH]1	0.55%
COc1ccc(C=Cc2cc(=N)c3ccccc3[nH]2)cc1	2.77%
Cc1ccccc1Nc1nc(NCCc2ccccc2)nc2ccccc12	37.4%
CN1CCN(c2nsc3ccc(-c4ccc(NC(=O)Nc5cc(C(F)(F)F)ccc5F)cc4)cc23)CC1	1.74%
CCN(CC)CCCCCNc1c2ccc(Cl)cc2nc2ccc(OC)cc12	1.26%
CCCC1(NC[C@@H](O)[C@H](Cc2ccccc2)NC(=O)c2cc(NCC)cc(N3CCCCS3(=O)=O)c2)CCCCC1	0.97%
Cc1nc2ccc(S(=O)(=O)Nc3ccc(C(=O)N[C@@H](CCC(=O)O)C(=O)O)cc3)cc2c(=O)[nH]1	-1.45%
Nc1nc(N)c2c(ccc3c2cnn3Cc2cccnc2)n1	51.2%
Cc1ccc(-c2noc(COc3ccccc3C(=O)NC3CCCC3)n2)cc1	6.24%
O=C(Nc1cccc(CN2CCCN(Cc3cccc(O)c3)CC2)c1)c1ccc2ccccc2c1	1.53%
COc1cc(Cl)c(C)cc1-n1cc(C(=O)c2cc(Br)ccc2O)cc(C#N)c1=O	-1.65%
COc1ccc(CCNCCCCCCNCCc2ccc(Cl)c(Cl)c2)cc1OC	3.9%
O=C(c1ccc(-c2cccc(-c3nc4cc(C(F)(F)F)ccc4[nH]3)c2)cc1)N1CCCCC1CN1CCC(O)C1 (centres undefined)	0.38%
COc1ccc(CC(=O)NC(CCN2CCC3(CCc4ccccc43)CC2)c2ccc(Cl)c(Cl)c2)cc1 (centres undefined)	-0.66%
O=C(Nc1cccc(CN2CCN(Cc3cccc(O)c3)CC2)c1)c1ccc(Cl)c(Cl)c1	-0.84%
CNCc1cccc2nc(-c3csc(Cc4cc(Cl)ccc4OCC(C)C)n3)[nH]c12	0.5%
NC(Cc1cccc(I)c1)C(=O)NCC1CCCO1 (centres undefined)	0.37%
CCc1cc2c3c(N)nc(N)nc3ccc2n1C(CC)CC	72.7%

Compound	inhibition
Cc1cccc(C)c1/N=C1\NC(=S)N(c2cccc(Cl)c2)C12CCC(C(C)(C)C)CC2 (centres undefined)	-1.2%
O=C(/C=C/c1ccc(F)cc1)NC1CCC(CCN2CCc3ccc(-n4cccn4)cc3CC2)CC1 (centres undefined)	12.9%
COc1cccc(OC)c1CN1CCC(N(C)CCCCCCCCCN2CCC(OC(=O)Nc3ccccc3-c3ccccc3)CC2)CC1	108%
CCCCCN1CCC(NS(=O)(=O)c2cccc(C(=O)Nc3ccc(Cl)cc3)c2)CC1	1.63%
COc1ccc(-c2nc(NC(=O)Cc3cccc(OC)c3)sc2C)cc1	0.46%
CN(C)CCN(C)Cc1cccc(-c2cccc(NC(=O)c3cccc(C#N)c3)c2)c1	2.86%
CCn1c(Sc2ccc(C#N)c([N+](=O)[O-])c2)nnc1-c1ccc(OC)cc1	4.95%
CCCCNCC(O)COc1ccccc1-c1ccc(N/N=C/c2cccc3ccccc23)nn1 (centres undefined)	3.6%
Clc1ccc(CNc2nc(NCCc3c[nH]cn3)nc(N3CCCC4CCCCC43)n2)cc1 (centres undefined)	4.86%
CC(C)CCN1CCCN(Cc2cccc(NC(=O)c3cc4ccccc4s3)c2)CC1	0.43%
CCOC(=O)c1c(C)n(-c2ccccc2)c2ccc(OC(=O)COc3ccc(Cl)cc3Cl)cc12	6.74%
Cc1nc2nc(N)nc(N)c2c(C)c1Cc1cccs1	1.16%
O=C(Nc1ccc(-c2cccc(-c3nc4cc(F)ccc4[nH]3)c2)cc1)c1ccncc1	14.2%
O=C(Nc1cccc(-c2ccc(-c3nc4cc(C(F)(F)F)ccc4[nH]3)cc2)c1)c1c[nH]cn1	5.19%
Oc1ccccc1CCNC1CCc2ccccc2C1 (centres undefined)	5.27%
Cc1cc(N)nc2ccc(-c3ccc(CCN)cc3)cc12	3.64%
CC(Oc1ccc(NC(=O)c2cccs2)cc1)C(=O)c1ccc(Cl)cc1 (centres undefined)	10%
CC(C)N(Cc1ccccc1)C(=O)CN1C(=O)COc2ccc(S(=O)(=O)N3CCCCCC3)cc21	1.02%
CN1CCC(C(=O)Nc2ccc(-c3ccc(-c4nc5cc(C(F)(F)F)ccc5[nH]4)s3)cc2)CC1	0.49%
CC(=O)N1N=C(c2ccccc2)Sc2c1nc(-c1ccc(Cl)cc1)n2C(C)=O	1.41%

From ChEMBL document CHEMBL3433997, “St. Jude Leishmania screening dataset” (2016)
